Screen size: about 5,500 compounds; about 2,000 (36%) were called active. Another 18% or so got no clear call; they are omitted. Cut-off read from the data, not from the text of the source: active = normalized growth mostly below about 0.91 (no sharp cut-off); inconclusive = no clear call, values can overlap the other calls; inactive = mostly above about 0.92. Some of the results follow.
Assay: chemical genetic growth profiling, strain panel (AID 1159580);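 note: tested at 20 µM; growth read once vehicle control cultures reached saturation at 30 °C; 1 = growth at the plate median or of vehicle wells; lower values mean less growth of the strain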
Conditions: growth OD

Measured: normalized growth

CCC[C@@H]1C[C@@H](C(=O)N[C@H]([C@H]2O[C@H](SC)[C@H](O)[C@@H](O)[C@H]2O)[C@H](C)O)N(C)C1
inactive: S. cerevisiae deletion strains, locus YJR066W, strain TOR1, hits give low values 0.967 | S. cerevisiae deletion strains, locus YJR075W, strain HOC1, hits give low values 0.993 | S. cerevisiae deletion strains, locus YKL009W, strain mrt4, hits give low values 0.974 | S. cerevisiae deletion strains, locus YKL068W, hits give low values 0.991 | S. cerevisiae deletion strains, locus YKL085W, strain MDH1 (second series), hits give low values 0.984 | S. cerevisiae deletion strains, locus YKL085W, strain MDH1, hits give low values 0.984 | S. cerevisiae deletion strains, locus YKL160W, strain elf1, hits give low values 0.964 | S. cerevisiae deletion strains, locus YKL190W, strain CNB1, hits give low values 1.01 | S. cerevisiae deletion strains, locus YKR001C, strain vps1, hits give low values 0.996 | S. cerevisiae deletion strains, locus YKR026C, strain gcn3, hits give low values 0.979 | S. cerevisiae deletion strains, locus YKR091W, strain srl3, hits give low values 0.987 | S. cerevisiae deletion strains, locus YLL001W, strain dnm1, hits give low values 0.951 | S. cerevisiae deletion strains, locus YLL026W, hits give low values 0.962 | S. cerevisiae deletion strains, locus YLL041C, strain sdh2, hits give low values 0.982 | S. cerevisiae deletion strains, locus YLR027C, strain aat2, hits give low values 0.97 | S. cerevisiae deletion strains, locus YLR039C, strain RIC1, hits give low values 0.973 | S. cerevisiae deletion strains, locus YLR058C, strain SHM2, hits give low values 0.977 | S. cerevisiae deletion strains, locus YLR102C, strain apc9, hits give low values 0.992 | S. cerevisiae deletion strains, locus YLR113W, strain HOG1, hits give low values 1.03 | S. cerevisiae deletion strains, locus YLR221C, strain rsa3, hits give low values 1.03 | S. cerevisiae deletion strains, locus YLR258W, strain gsy2, hits give low values 1 | S. cerevisiae deletion strains, locus YLR262C, strain YPT6 (second series), hits give low values 0.965 | S. cerevisiae deletion strains, locus YLR262C, strain YPT6, hits give low values 1.02 | S. cerevisiae deletion strains, locus YLR268W, strain sec22, hits give low values 1.01 | S. cerevisiae deletion strains, locus YLR320W, strain mms22, hits give low values 1.02 | S. cerevisiae deletion strains, locus YLR330W, strain CHS5, hits give low values 0.986 | S. cerevisiae deletion strains, locus YLR342W, strain FKS1 (second series), hits give low values 1 | S. cerevisiae deletion strains, locus YLR342W, strain FKS1, hits give low values 0.966 | S. cerevisiae deletion strains, locus YLR357W, strain rsc2, hits give low values 1 | S. cerevisiae deletion strains, locus YLR370C, strain arc18, hits give low values 0.972 | S. cerevisiae deletion strains, locus YLR371W, strain rom2, hits give low values 0.992 | S. cerevisiae deletion strains, locus YLR384C, strain iki3, hits give low values 0.97 | S. cerevisiae deletion strains, locus YLR418C, strain cdc73, hits give low values 0.975 | S. cerevisiae deletion strains, locus YML016C, strain PPZ1, hits give low values 0.989 | S. cerevisiae deletion strains, locus YML032C, strain rad52, hits give low values 1 | S. cerevisiae deletion strains, locus YML120C, strain ndi1, hits give low values 0.95 | S. cerevisiae deletion strains, locus YML124C, strain tub3, hits give low values 0.998 | S. cerevisiae deletion strains, locus YMR058W, strain fet3, hits give low values 0.975 | S. cerevisiae deletion strains, locus YMR078C, strain ctf18, hits give low values 0.986 | S. cerevisiae deletion strains, locus YMR125W, strain sto1, hits give low values 0.992 | S. cerevisiae deletion strains, locus YMR129W, hits give low values 0.991 | S. cerevisiae deletion strains, locus YMR205C, strain PFK2, hits give low values 0.99 | S. cerevisiae deletion strains, locus YMR223W, strain ubp8, hits give low values 0.962 | S. cerevisiae deletion strains, locus YMR231W, strain pep5, hits give low values 0.996 | S. cerevisiae deletion strains, locus YMR263W, strain SAP30, hits give low values 0.996 | S. cerevisiae deletion strains, locus YMR307W, strain GAS1, hits give low values 1 | S. cerevisiae deletion strains, locus YNL067W, strain RPL9B, hits give low values 1.01 | S. cerevisiae deletion strains, locus YNL071W, strain lat1, hits give low values 0.986 | S. cerevisiae deletion strains, locus YNL183C, strain NPR1, hits give low values 0.968 | S. cerevisiae deletion strains, locus YNL209W, strain ssb2, hits give low values 0.993 | S. cerevisiae deletion strains, locus YNL233W, strain BNI4, hits give low values 0.984 | S. cerevisiae deletion strains, locus YNL248C, strain rpa49, hits give low values 1.02 | S. cerevisiae deletion strains, locus YNL250W, strain rad50, hits give low values 0.979 | S. cerevisiae deletion strains, locus YNL271C, strain bni1, hits give low values 0.985 | S. cerevisiae deletion strains, locus YNL298W, strain CLA4, hits give low values 0.989 | S. cerevisiae deletion strains, locus YNL307C, strain MCK1, hits give low values 0.993 | S. cerevisiae deletion strains, locus YNL322C, strain KRE1 (second series), hits give low values 0.987 | S. cerevisiae deletion strains, locus YNL322C, strain KRE1, hits give low values 0.993 | S. cerevisiae deletion strains, locus YNR049C, strain mso1, hits give low values 0.977 | S. cerevisiae deletion strains, locus YNR052C, strain pop2, hits give low values 0.987 | S. cerevisiae deletion strains, locus YOL012C, strain htz1 0.745 | S. cerevisiae deletion strains, locus YOL147C, strain pex11, hits give low values 0.985 | S. cerevisiae deletion strains, locus YOR001W, strain rrp6, hits give low values 0.947 | S. cerevisiae deletion strains, locus YOR061W, strain CKA2, hits give low values 0.998 | S. cerevisiae deletion strains, locus YOR069W, strain VPS5, hits give low values 0.99 | S. cerevisiae deletion strains, locus YOR070C, strain gyp1, hits give low values 0.993 | S. cerevisiae deletion strains, locus YOR080W, strain dia2, hits give low values 0.971 | S. cerevisiae deletion strains, locus YOR083W, strain WHI5, hits give low values 0.966 | S. cerevisiae deletion strains, locus YOR106W, strain vam3, hits give low values 0.951 | S. cerevisiae deletion strains, locus YOR136W, strain idh2, hits give low values 0.984 | S. cerevisiae deletion strains, locus YOR144C, strain elg1, hits give low values 0.985 | S. cerevisiae deletion strains, locus YOR184W, strain ser1, hits give low values 0.978 | S. cerevisiae deletion strains, locus YOR231W, strain MKK1, hits give low values 1.04 | S. cerevisiae deletion strains, locus YOR265W, strain rbl2, hits give low values 0.983 | S. cerevisiae deletion strains, locus YOR270C, strain vph1, hits give low values 0.948 | S. cerevisiae deletion strains, locus YOR290C, strain snf2, hits give low values 1 | S. cerevisiae deletion strains, locus YOR316C, strain cot1, hits give low values 0.992 | S. cerevisiae deletion strains, locus YPL051W, strain arl3, hits give low values 1 | S. cerevisiae deletion strains, locus YPL078C, strain atp4, hits give low values 0.928 | S. cerevisiae deletion strains, locus YPL106C, strain sse1, hits give low values 0.94 | S. cerevisiae deletion strains, locus YPL240C, strain hsp82, hits give low values 0.981 | S. cerevisiae deletion strains, locus YPL241C, strain CIN2, hits give low values 0.998 | S. cerevisiae deletion strains, locus YPL256C, strain CLN2, hits give low values 1.03 | S. cerevisiae deletion strains, locus YPR119W, strain clb2, hits give low values 0.997 | S. cerevisiae deletion strains, locus YPR141C, strain kar3, hits give low values 0.985 | S. cerevisiae deletion strains, locus YPR163C, strain tif3, hits give low values 0.987 | S. cerevisiae deletion strains, locus YPR167C, strain met16, hits give low values 0.993 | S. cerevisiae deletion strains, strain wtn01, hits give low values 0.98 | S. cerevisiae strains, strain wild type, hits give low values 1.01
